Here are results for 19 molecules from PubChem BioAssay (NCATS).

Records with an inconclusive call do not appear. The source made the active and inactive calls. Calls come from the whole dose curve; as a rule, active = well fitted inhibition curve with a large enough effect; inconclusive = small, poorly fitted or top-dose-only effect; inactive = no such curve, though single readings can be large or run the other way.

This experiment is described as follows: Primary qHTS for inhibitors of La Crosse Virus (LACV) - induced cell death in SH-SY5Y cells (AID 1508616).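 Note: top concentration of the series differs between compounds; 0% = infected DMSO wells and 100% = uninfected DMSO wells; higher means more rescue of cells from virus-induced death.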 The following applies: SH-SY5Y LACV cytopathicity rescue, ATP luminescence, 6 d; series mostly up to 9.63 µM; activity change: at the top concentration. The essentials:
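Luminescent ATP readout (ATPLite 1step, 5 min room temperature) measured rescue from LACV-induced death after 6 days of infection at 0.01 MOI; normalized to infected DMSO wells and uninfected DMSO wells.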
(qHTS replaces the single test concentration by a dilution series.)
Regarding `COC(=O)c1c(C)[nH]c(C)c1C(=O)c1ccccc1Cc1ccccc1`, the “activity change” value is 31.6% (inactive).

With `NCCSSCCN`, the “activity change” value is 15.6% (inactive).

`COc1cc2c(CCNC(C)=O)c[nH]c2cc1Cl`: the “activity change” value was 14.7% (inactive).

For the molecule `Nc1nc(Nc2ccccc2)nc2c1ncn2[C@@H]1O[C@H](CO)[C@@H](O)[C@H]1O`, the “activity change” value is 3.54% (inactive).

Consider `CNC(=O)[C@H]1O[C@@H](n2cnc3c(NCc4ccc(N)cc4)ncnc32)[C@H](O)[C@@H]1O`, for which the “activity change” value is -13.6% (inactive).

`NCCCS(=O)(=O)O`: the “activity change” value was 8.82% (inactive).

Turning to `CNc1ncnc2c1ncn2[C@@H]1O[C@H](CO)[C@@H](O)[C@H]1O`, the “activity change” value was 7.58% (inactive).

As to `CN(C)C(N)=NCCC[C@H](N)C(=O)O`, the “activity change” value was -18.9% (inactive).

On to `O=C(O)CC1CCCc2ccccc2C1O` (centres undefined), for which the “activity change” value was 11.8% (inactive).

Regarding `COc1ccc(NC(=O)/C=C/c2ccc(Cl)cc2)cc1`, the “activity change” value was 56.5% (inactive).

Take `CN=c1nc(-c2ccccc2)n(-c2ccccc2)s1`: the “activity change” value was 29.4% (inactive).

On to `Nc1ncnc2c1ncn2[C@@H]1O[C@H](COP(=O)(O)CP(=O)(O)OP(=O)(O)O)[C@@H](O)[C@H]1O`, for which the “activity change” value is -12.8% (inactive).

As to `NC[C@H]1O[C@@H](n2cnc3c(N)ncnc32)[C@H](O)[C@@H]1O`, the “activity change” value is -18.6% (inactive).

Turning to `Clc1ccc(N2CCN(Cc3cc4ccccn4n3)CC2)cc1`, the “activity change” value was 0.209% (inactive).

Regarding `C[C@@H](CN1CCC(Cc2ccccc2)CC1)[C@@H](O)c1ccc(O)cc1`, the “activity change” value was 11.6% (inactive).

Turning to `S=C(S)OC1CC2CC1C1CCCC21` (centres undefined), the “activity change” value was 1.86% (inactive).

Take `Clc1ccc(N2CCN(Cc3c[nH]c4ncccc34)CC2)cc1`: the “activity change” value was -16.6% (inactive).

On to `CSc1nc(N)c2ncn([C@@H]3O[C@H](COP(=O)(O)OP(=O)(O)OP(=O)(O)O)[C@@H](O)[C@H]3O)c2n1`, for which the “activity change” value was 4.7% (inactive).

As to `O=C1/C(=C/c2ccsc2)CC/C1=C\c1cccs1`, the “activity change” value is 10.7% (inactive).
